Screens from PubChem.
Only some compounds are listed: those with a hit (about 3% of all), similar ones and a draw of the others.
KCNH2 3.1 block: qHTS for Inhibitors of KCHN2 3.1: Mutant qHTS | U2OS KCNH2 3.1, thallium flux FluxOr; stronger effect = lower value | activity change, % (tested at about 1.8 µM) | AID 720553, 2013 | Potassium voltage-gated channel subfamily H member 2, brain isoform KCNH2 3.1 (human) | 340,000 compounds, 0.95% hits;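 active = maximum activity change below -70%; inconclusive = maximum activity change from -70% to -50%; inactive = maximum activity change above -50%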;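 also: thallium influx rate constant from kinetic fluorescence after stimulation buffer; % is scaled to controls: 0 for no effect and ±100 for the full control effect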
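FluxOr-based Tl+ influx in U2OS cells transduced with KCNH2 3.1 virus; rate constants normalized to DMSO controls.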
LDHA block: qHTS assay for inhibitors of human lactate dehydrogenase; L-lactate dehydrogenase A chain (Homo sapiens), P00338; purified LDHA, NADH/diaphorase-resazurin fluorescence; stronger effect = lower value; activity change, % (values are at about 110 or 230 µM); 480,000 compounds, 0.15% hits; AID 1347041, 2019; in the data active = activity change below about -30%; inconclusive = mostly about -25% to -30%;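 also: plate controls were DMSO wells for no effect and wells without enzyme for full effect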
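Human LDH5 (2 nM) was incubated with 0.06 mM NADH and 0.2 mM pyruvate for 5 min at room temperature in Tris pH 7.4. Remaining NADH was coupled through diaphorase/resazurin, and resorufin fluorescence was read at 0 and 20 min.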
Chronic BCR inh: qHTS Assay to Find Inhibitors of Chronic Active B-Cell Receptor Signaling. ABC-DLBCL IkBa-CBG/CBR reporter, luminescence ratio, 4 h. Potency, µM (doses to about 46.1 µM), for inactives: at the highest dose activity change, negative = inhibition, most hits filed as inhibitors. 340,000 compounds, 0.05% hits. AID 493014, 2011; active = well fitted inhibition curve with a large enough effect in the signal ratio, with a control signal flat, not every such curve was filed as active; inconclusive = small, poorly fitted or top-dose-only effect, or effect the other way, or a change in a side signal; the % refers to the signal ratio;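 also: potency is read from the fitted curve at half-maximal effect; plate controls were basal doxycycline-induced cells for no effect and cells given 10 µM MG132 for full effect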
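Doxycycline induced both beetle luciferases in TMD8 lymphoma cells; IKK-driven degradation limits the IkappaBalpha-fused green signal, while red luminescence normalises for cell number and nonspecific effects. Compounds tested up to 46 uM, 4 hrs.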
hERG WT inh: qHTS for Inhibitors of KCHN2 3.1: Wildtype qHTS | Voltage-gated inwardly rectifying potassium channel KCNH2 (Homo sapiens), Q12809 | U2OS, BacMam KCNH2, thallium flux FluxOr; stronger effect = lower value | activity change, % at 1.84 µM | 340,000 compounds, 0.37% hits | AID 720551, 2013;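 active = maximum activity change below -70%; inconclusive = maximum activity change between -70% and -50%; inactive = maximum activity change above -50%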; also: % is scaled to controls: 0 for no effect and ±100 for the full control effect
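U2OS cells transduced with wild-type KCNH2 virus are loaded with FluxOr dye for 45 min, and thallium flux is measured in kinetic reads before and after stimulation buffer. Rate constants are normalized to DMSO controls.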
ClpP mod: qHTS Assay for Activators of ClpP. purified B. subtilis ClpP, FRET peptide cleavage, 20 min. Potency, µM (highest dose often 57.5 µM), without a hit: at the highest dose activity change, negative = active. ATP-dependent Clp protease proteolytic subunit (Bacillus subtilis (strain 168)), P80244. 340,000 compounds, 1.9% hits; active = well fitted falling curve with a large enough effect; inconclusive = small, poorly fitted or top-dose-only effect; inactive = no such curve, though single readings can be large or run the other way; also: potency is read from the fitted curve at half-maximal effect; the source files actives as falling curves though it sought activators and does not explain the sign; nearly all actives have a fitted effect of over 65% in size
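FRET quenching reversal measured ClpP activation: 10 microg/mL B. subtilis ClpP at pH 8 with the FRET-FV decapeptide, read at 430 nm after 320 nm excitation. The 20-min minus 0-min signal was scaled between DMSO/no-enzyme wells and ADEP (5.8 microM final).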
12-LOX inh: Primary qHTS assay for inhibitors of human arachidonate 12S-lipoxygenase (ALOX12): Round 2. Polyunsaturated fatty acid lipoxygenase ALOX12 (Homo sapiens), P18054. purified 12hLO, xylenol orange hydroperoxide absorbance. Potency, µM (top dose mostly 108 µM), for the others: top-dose activity change, negative = inhibition, hits mostly inhibitors. 580,000 compounds, 1.1% hits. AID 1671190, 2021; active = well fitted inhibition curve with a large enough effect; inconclusive = small, poorly fitted or top-dose-only effect, or another doubt; inactive = no such curve, though single readings can be large or run the other way; also: potency is read from the fitted curve at half-maximal effect; % is scaled to controls: 0 for no effect and ±100 for the full control effect
Target sequence (P18054 whole entry, looked up): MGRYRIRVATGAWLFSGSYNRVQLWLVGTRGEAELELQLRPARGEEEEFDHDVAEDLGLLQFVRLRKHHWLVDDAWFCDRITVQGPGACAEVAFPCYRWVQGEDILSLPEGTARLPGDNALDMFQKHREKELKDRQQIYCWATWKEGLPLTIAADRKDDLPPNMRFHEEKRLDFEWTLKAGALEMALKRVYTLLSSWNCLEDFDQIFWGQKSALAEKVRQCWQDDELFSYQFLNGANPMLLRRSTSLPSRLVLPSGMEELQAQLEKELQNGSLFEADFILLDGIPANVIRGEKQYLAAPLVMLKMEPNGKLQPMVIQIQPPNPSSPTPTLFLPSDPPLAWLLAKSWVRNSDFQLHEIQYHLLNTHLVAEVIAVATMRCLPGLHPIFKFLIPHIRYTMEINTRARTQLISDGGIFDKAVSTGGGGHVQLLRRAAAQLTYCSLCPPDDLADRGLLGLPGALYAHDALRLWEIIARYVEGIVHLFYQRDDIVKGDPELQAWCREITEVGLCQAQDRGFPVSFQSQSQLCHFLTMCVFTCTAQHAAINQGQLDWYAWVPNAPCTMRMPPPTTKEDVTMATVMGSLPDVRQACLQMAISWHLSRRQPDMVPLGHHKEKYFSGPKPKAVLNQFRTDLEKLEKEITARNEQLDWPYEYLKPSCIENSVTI
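Purified human 12hLO (150 nM final) in 25 mM Hepes, 0.01% Triton X-100, pH 7.0 was preincubated 15 min at room temperature with compound. Then 40 uM arachidonic acid was added, 30 min. Hydroperoxide was read by Fe-XO absorbance ratio 573/405 nm.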
The depositor's hits bear a star; [ ] = another dose, or the depositor's remark.

Results for CCCC(=O)Nc1nnc(/C=C/c2ccc(OC)cc2)s1 ?
KCNH2 3.1 block: 0; LDHA block: -2; Chronic BCR inh: 0%; hERG WT inh: 1; 12-LOX inh: 33%

How did CCOc1ccc(C(=O)Nc2ccc(-c3nc4ccccc4[nH]3)cc2)cc1[N+](=O)[O-] do in these assays?
KCNH2 3.1 block: -71*; LDHA block: -1; Chronic BCR inh: 3%; hERG WT inh: -19; ClpP mod: 1%; 12-LOX inh: -17%

How did Cn1nc(C(=O)NC23CC4CC(CC(C4)C2)C3)c2ccccc2c1=O do in these assays?
LDHA block: 8; 12-LOX inh: 1%

How did O=S(=O)(O)c1cc(O)c2cc(Nc3ccccc3)ccc2c1 do in these assays?
KCNH2 3.1 block: -4; LDHA block: 21; hERG WT inh: -11; ClpP mod: 0%; 12-LOX inh: 35µM*

How did COc1ccc(-c2noc(CSc3nc(N)c(-c4ccccc4)c(=O)[nH]3)n2)cc1 do in these assays?
KCNH2 3.1 block: 3; LDHA block: -7; Chronic BCR inh: 16µM*; hERG WT inh: -13; ClpP mod: 0%; 12-LOX inh: -11%

What do the screens show for `O=C(NC12CC3CC(CC(C3)C1)C2)c1ccccc1O`?
KCNH2 3.1 block: 12; LDHA block: 5; Chronic BCR inh: inconclusive; hERG WT inh: 2; ClpP mod: 28µM*; 12-LOX inh: -29%

How did O=C(Nc1ccccc1-c1nnc(SCc2ccc(Cl)cc2)o1)c1ccccc1 do in these assays?
KCNH2 3.1 block: 3; LDHA block: -7; Chronic BCR inh: inconclusive; hERG WT inh: -10; ClpP mod: 10µM*; 12-LOX inh: -9%

Results for c1cncc(-c2noc(-c3cccc4ccccc34)n2)c1 ?
KCNH2 3.1 block: 10; LDHA block: -4; Chronic BCR inh: inconclusive; hERG WT inh: 32; ClpP mod: 35µM*; 12-LOX inh: 13%

Results for CC(C)(C)c1ccc(CNCCN2CCCC2)cc1 ?
LDHA block: 0; 12-LOX inh: inconclusive

Results for CCOc1nc(-c2ccccc2Cl)nc2ccccc12 ?
KCNH2 3.1 block: 1; LDHA block: -1; Chronic BCR inh: -22%; hERG WT inh: -3; 12-LOX inh: 0%

How did CCOc1ccccc1NC(=O)c1cc2ccccc2oc1=O do in these assays?
KCNH2 3.1 block: 9; LDHA block: -1; Chronic BCR inh: inconclusive; hERG WT inh: -3; ClpP mod: -1%; 12-LOX inh: inconclusive

Results for Cc1ccccc1C(=O)NNC(=S)NC(=O)COc1ccccc1 ?
KCNH2 3.1 block: 11; LDHA block: -15; Chronic BCR inh: inconclusive; hERG WT inh: -25; ClpP mod: -2%; 12-LOX inh: 3.5µM*

What do the screens show for `c1ccc(-c2cc3nc(NCC4CC4)nc(NCC4CCCCC4)c3s2)cc1`?
LDHA block: -7; ClpP mod: 20µM*; 12-LOX inh: inconclusive

What do the screens show for `O=C1CN(C(=O)COC(=O)c2ccccc2NCc2ccco2)c2ccccc2N1`?
KCNH2 3.1 block: 3; LDHA block: -6; Chronic BCR inh: inconclusive; hERG WT inh: -10; ClpP mod: 25µM*; 12-LOX inh: -7%

What do the screens show for `Cc1cc2oc(=O)c3c(c2cc1OCc1nn[nH]n1)CCCC3`?
KCNH2 3.1 block: 8; LDHA block: 0; Chronic BCR inh: 5%; hERG WT inh: -15; ClpP mod: 25µM*; 12-LOX inh: 0%

How did COCCn1c(SCCCc2ccccc2)nc2c1c(=O)[nH]c(=O)n2C do in these assays?
KCNH2 3.1 block: 2; LDHA block: 0; Chronic BCR inh: inconclusive; hERG WT inh: -2; ClpP mod: -3%; 12-LOX inh: -28%

What do the screens show for `COc1ccc2nc(N3C(=O)CC(C(C)c4ccccc4)C3=O)sc2c1` (stereo not drawn)?
KCNH2 3.1 block: 21; LDHA block: -2; Chronic BCR inh: 11%; hERG WT inh: 13; ClpP mod: 28µM*; 12-LOX inh: -7%

How did Clc1ccc(Cn2c(/C=C/c3ccco3)nc3ccccc32)cc1 do in these assays?
KCNH2 3.1 block: 5; LDHA block: -7; Chronic BCR inh: inconclusive; hERG WT inh: -7; ClpP mod: 35µM*; 12-LOX inh: 18µM*

Results for CCN1CCCC1CNC(=O)C(C)(C)C (stereo not drawn) ?
LDHA block: 28; 12-LOX inh: -74%

How did C[N+]1(CCCCCCCCCCCCCO)CCCC1 do in these assays?
LDHA block: -3; 12-LOX inh: 28µM*

How did Cc1ccc(C)c(NC(=O)C(OC(=O)c2ccc(NC(=O)CC#N)cc2)c2ccccc2)c1 (stereo not drawn) do in these assays?
KCNH2 3.1 block: -71*; LDHA block: -5; Chronic BCR inh: 6%; hERG WT inh: 0; ClpP mod: 0%; 12-LOX inh: 3%

How did Cc1c(C(=O)NNC(=O)c2csc(N3CCOCC3)n2)oc2ccc(Br)cc12 do in these assays?
KCNH2 3.1 block: -2; LDHA block: 2; hERG WT inh: -1; ClpP mod: 0%; 12-LOX inh: 40µM*

Results for CC(=O)c1ccc(OCCCC(=O)NC2CCCCC2C)cc1 (stereo not drawn) ?
KCNH2 3.1 block: 2; LDHA block: -14; Chronic BCR inh: 4%; hERG WT inh: -5; 12-LOX inh: -3%

How did COc1ccc(CN2CC3(CCN(C(=O)Nc4cccc(Cl)c4)CC3)C2=O)cc1 do in these assays?
12-LOX inh: -5%

How did O=[N+]([O-])c1ccc(OCCCCN2CCc3ccccc3C2)cc1 do in these assays?
KCNH2 3.1 block: -71*; LDHA block: -6; Chronic BCR inh: 2%; hERG WT inh: -16; 12-LOX inh: inconclusive

What do the screens show for `CN(Cc1ccccc1)c1cc2c(c3c1ccn3C)C1CCC2C1` (stereo not drawn)?
LDHA block: 10; ClpP mod: -6%; 12-LOX inh: inconclusive

What do the screens show for `CCOC(=O)C1Nc2ccc(C)cc2C2C=CCC12` (stereo not drawn)?
KCNH2 3.1 block: -6; LDHA block: 36; hERG WT inh: -3; ClpP mod: -4%; 12-LOX inh: 32µM*
